32 compounds from PubChem BioAssay (EPA / NIEHS) can be followed below.

Results filed as inconclusive are left out. The source holds several records for some structures; these can differ, active in one and inactive in another. Calls of active or inactive are those of the source. Rule for the calls: active = hit-call score of the fitted dose curve at least 0.9, where 1 is the maximum; inconclusive = response in the unintended direction; inactive = score below 0.9.

For test [1], the target named is Estrogen receptor (Homo sapiens) (UniProt P03372). Description: OT_ER_ERaERa_1440: Odyssey Thera (OT) 24-hour HEK293T Protein-Complementation Assay for Estrogen Receptor-alpha/-alpha Homodimer (AID 2283349).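 Note: hits raise fluorescence above DMSO for agonists and antagonists alike.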 In short, it runs like this:
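HEK293T cells stably expressing the human ER alpha ligand-binding domain (aa 310-547) as a homodimer PCA were dosed for 24 hours. Fluorescence intensity was read by laser scanning cytometry, and gain of signal was fitted relative to DMSO vehicle.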

Test [2] has the same target. The test is described as follows: OT_ER_ERaERa_0480: Odyssey Thera (OT) 8-hour HEK293T Protein-Complementation Assay for Estrogen Receptor-alpha/-alpha Homodimer (AID 2283351).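 Note: rise in fluorescence from reassembled reporter fragments on ERα LBD homodimer in nucleus or whole cell.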 In short, it runs like this: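 HEK293T, stable ERα LBD (aa 310-547) PCA homodimer; 8 h compound exposure; fluorescence intensity, laser scanning cytometer; positive fitting direction, DMSO baseline.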

Test [3] addresses T1, Estrogen receptor (Homo sapiens) + Estrogen receptor beta (Homo sapiens) (UniProt P03372+Q92731). The test is described as follows: OT_ER_ERaERb_0480: Odyssey Thera (OT) 8-hour HEK293T Protein-Complementation Assay for Estrogen Receptor-alpha/-beta Heterodimer (AID 2283352). In short, it runs like this:
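Compound added to HEK293T cells carrying split-reporter-tagged ER-alpha and ER-beta LBDs, incubated 8 hours, then imaged by laser scanning cytometer. Signal rise in nucleus, or nucleus and cytoplasm, over vehicle was fitted in the positive direction.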

In test [4] the target is Androgen Receptor/SRC-1 Co-activator, AR (gene 367) (UniProt P10275). The test is described as follows: OT_AR_ARSRC1_0960: Odyssey Thera (OT) 16-hour HEK293T Protein-Complementation Assay for Androgen Receptor/SRC-1 Co-activator (AID 2283353).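 Note: actives raise the signal above DMSO so potency reflects increased AR and SRC-1 complex.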 In short, it runs like this:
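Split-Venus PCA, AR/SRC-1 fusions, stable HEK293T; 16 h compound exposure; imaged at 488 and 635 nm; N/C ratio (488 nm channel), min 400 cells/image; positive-direction fit, DMSO baseline.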

For test [5] the target is unchanged. The test is described as follows: OT_AR_ARSRC1_0480: Odyssey Thera (OT) 8-hour HEK293T Protein-Complementation Assay for Androgen Receptor/SRC-1 Co-activator (AID 2283354).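 Note: hits raise the complementation signal above DMSO so AC50 marks enhancers.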 In short, it runs like this: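 HEK293T cells stably expressing AR and SRC-1 fused to Venus YFP fragments, imaged 8 h after dosing. Complementation fluorescence scored as nuclear/cytoplasmic ratio at 488 nm in at least 400 cells per image; gain fitted versus DMSO.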

The target of test [6] is T1, Estrogen receptor (Homo sapiens) + Estrogen receptor beta (Homo sapiens). Description: OT_ER_ERaERb_1440: Odyssey Thera (OT) 24-hour HEK293T Protein-Complementation Assay for Estrogen Receptor-alpha/-beta Homodimer (AID 2283356).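 Note: heteromer of ER alpha and ER beta binding domains; hits raise reporter fluorescence and both agonists and antagonists give an increase.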 In short, it runs like this:
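Stable HEK293T PCA line, ERα LBD 310-547 + ERβ LBD 263-489 fused to reporter fragments; 24 h treatment; fluorescence read by laser scanning cytometry; positive fitting direction relative to DMSO.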

Test [7] addresses Estrogen receptor beta (Homo sapiens) (UniProt Q92731). Description: OT_ER_ERbERb_0480: Odyssey Thera (OT) 8-hour HEK293T Protein-Complementation Assay for Estrogen Receptor-beta/-beta Homodimer (AID 2283357).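 Note: active means signal gain over DMSO baseline.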 In short, it runs like this: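 Fluorescence intensity, nuclear for agonists and nuclear plus cytoplasmic for antagonists, was quantified by laser scanning cytometry versus vehicle after 8 h treatment. The cells were HEK293T stably carrying ER beta LBD fragment-complementation partners.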

In test [8] the target is chimpanzee Androgen Receptor (AR), AR (gene 747460) (UniProt O97775). Description: NVS_NR_cAR: NovaScreen (NVS) Nuclear Receptor Binding Assay for chimpanzee Androgen Receptor (AR) (AID 2283346).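 Note: a loss of bound radioligand signal versus DMSO counts as binding.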 In short, it runs like this: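 Radioligand binding to chimpanzee AR expressed in Sf9/Sf21 cells, cell-free, measured 72 h after dosing by lysate-based scintillation counting. Loss of signal vs DMSO; initial duplicate screen at 25 uM, actives retested in concentration series.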
Chain of chimpanzee Androgen Receptor (AR), AR (gene 747460) (O97775 whole entry, looked up): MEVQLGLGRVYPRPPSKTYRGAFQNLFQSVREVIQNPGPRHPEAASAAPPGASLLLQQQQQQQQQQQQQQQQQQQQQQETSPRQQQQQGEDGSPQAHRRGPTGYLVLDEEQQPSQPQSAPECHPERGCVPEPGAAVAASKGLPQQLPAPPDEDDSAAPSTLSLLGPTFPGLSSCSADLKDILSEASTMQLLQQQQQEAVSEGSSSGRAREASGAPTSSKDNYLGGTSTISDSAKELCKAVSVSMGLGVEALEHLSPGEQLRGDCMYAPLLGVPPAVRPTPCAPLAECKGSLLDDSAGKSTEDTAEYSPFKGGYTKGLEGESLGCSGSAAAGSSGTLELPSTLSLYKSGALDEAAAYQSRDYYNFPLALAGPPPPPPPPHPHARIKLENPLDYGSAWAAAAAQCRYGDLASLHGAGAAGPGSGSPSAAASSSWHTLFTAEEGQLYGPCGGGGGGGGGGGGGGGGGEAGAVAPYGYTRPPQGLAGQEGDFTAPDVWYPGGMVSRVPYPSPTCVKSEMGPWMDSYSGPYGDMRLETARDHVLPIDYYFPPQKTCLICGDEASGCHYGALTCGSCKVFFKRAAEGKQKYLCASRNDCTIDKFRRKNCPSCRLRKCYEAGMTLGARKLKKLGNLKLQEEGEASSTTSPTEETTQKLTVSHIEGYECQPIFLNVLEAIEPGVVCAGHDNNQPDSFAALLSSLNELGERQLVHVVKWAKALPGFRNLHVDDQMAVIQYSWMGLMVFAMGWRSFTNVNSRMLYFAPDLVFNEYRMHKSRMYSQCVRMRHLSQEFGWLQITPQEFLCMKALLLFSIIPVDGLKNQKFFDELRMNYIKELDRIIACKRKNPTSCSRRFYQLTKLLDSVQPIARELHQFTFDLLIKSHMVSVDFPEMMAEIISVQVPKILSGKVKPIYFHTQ

The target of test [9] is Estrogen receptor (Homo sapiens) (UniProt P03372). The test is described as follows: NVS_NR_hER: NovaScreen (NVS) Nuclear Receptor Binding Assay for human Estrogen Receptor (ER) (AID 2283348). In short, it runs like this: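 Radioligand competitive displacement binding to estrogen receptor from MCF7 extract, cell-free; 18 h after dosing, scintillation read-out. Primary screen in duplicate at 25 uM; actives followed up in concentration series; loss of signal vs DMSO.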
Chain of Estrogen receptor (Homo sapiens) (P03372 whole entry, looked up, the tested form may be a part): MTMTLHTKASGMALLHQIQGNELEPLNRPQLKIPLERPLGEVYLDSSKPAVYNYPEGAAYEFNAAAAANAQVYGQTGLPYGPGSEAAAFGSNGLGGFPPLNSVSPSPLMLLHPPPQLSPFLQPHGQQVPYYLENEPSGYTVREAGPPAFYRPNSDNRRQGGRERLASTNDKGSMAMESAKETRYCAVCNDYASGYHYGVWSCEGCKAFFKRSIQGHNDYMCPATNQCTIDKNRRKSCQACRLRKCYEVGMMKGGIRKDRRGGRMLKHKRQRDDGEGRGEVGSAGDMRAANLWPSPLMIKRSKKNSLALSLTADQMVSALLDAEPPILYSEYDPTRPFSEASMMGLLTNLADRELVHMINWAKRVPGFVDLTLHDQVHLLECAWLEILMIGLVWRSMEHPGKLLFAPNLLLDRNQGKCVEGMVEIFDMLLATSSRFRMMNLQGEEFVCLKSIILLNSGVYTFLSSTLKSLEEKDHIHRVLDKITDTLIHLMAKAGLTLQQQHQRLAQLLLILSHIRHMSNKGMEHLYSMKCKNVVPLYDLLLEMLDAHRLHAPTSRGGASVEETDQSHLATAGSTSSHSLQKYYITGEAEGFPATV

For another test, the target named is PGR (gene 5241) (UniProt P06401). The test is described as follows: NVS_NR_hPR: NovaScreen (NVS) Nuclear Receptor Binding Assay for human Progestron Receptor (PR) (AID 2283360).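 Note: active means loss of bound radioligand signal versus DMSO baseline.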 In short, it runs like this:
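Cell-free radioligand binding using receptor protein extracted from T47D cells, read by scintillation counting 18 hours after dosing. Loss of signal relative to DMSO baseline indicates displacement; primary screen single concentration 25 uM in duplicate, actives followed in concentration series.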

For test [10], the target named is bovine Estrogen Receptor (ER), ESR1 (gene 407238) (UniProt P49884). Description: NVS_NR_bER: NovaScreen (NVS) Nuclear Receptor Binding Assay for bovine Estrogen Receptor (ER) (AID 2283345).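 Note: actives lower the bound radioligand count which means they displace the ER ligand.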 In short, it runs like this:
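Cell-free radioligand binding with receptor from bovine uterine membranes, read by scintillation counting 18 h after dosing. Loss of specific binding was scored against DMSO; primary screen at 25 uM in duplicate, actives then run as concentration series.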

The target of test [11] is Retinoic acid receptor alpha (Homo sapiens) (UniProt P10276). The test is described as follows: NVS_NR_hRAR_Antagonist: NovaScreen (NVS) Nuclear Receptor Binding Assay for human Retinoic Acid Alpha Receptor Antagonism (RAR) (AID 2283358). In short, it runs like this: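 Cell-free TR-FRET binding assay with extracted human RARalpha in antagonist mode, read 2 h after dosing. Loss of signal was fitted relative to DMSO; the primary screen used 25 uM in duplicate, with concentration series on follow-up.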
Chain of Retinoic acid receptor alpha (Homo sapiens) (P10276 whole entry, looked up): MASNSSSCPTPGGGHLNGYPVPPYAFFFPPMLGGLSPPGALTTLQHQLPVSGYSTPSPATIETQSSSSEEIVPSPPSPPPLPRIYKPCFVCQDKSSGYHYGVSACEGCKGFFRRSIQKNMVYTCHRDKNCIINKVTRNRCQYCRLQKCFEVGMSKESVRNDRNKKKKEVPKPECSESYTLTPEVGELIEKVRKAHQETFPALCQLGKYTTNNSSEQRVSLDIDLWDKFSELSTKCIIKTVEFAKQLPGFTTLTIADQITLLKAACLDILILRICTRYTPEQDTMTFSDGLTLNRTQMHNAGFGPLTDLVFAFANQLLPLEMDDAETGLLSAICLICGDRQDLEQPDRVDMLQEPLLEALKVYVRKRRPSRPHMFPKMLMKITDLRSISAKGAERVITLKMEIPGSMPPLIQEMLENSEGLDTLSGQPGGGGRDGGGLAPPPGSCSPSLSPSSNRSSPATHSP

The target of test [12] is human Peroxisome Proliferator-activated Receptor alpha (PPARa), PPARA (gene 5465) (UniProt Q07869). Description: NVS_NR_hPPARa: NovaScreen (NVS) Nuclear Receptor Binding Assay for human Peroxisome Proliferator-activated Receptor alpha (PPARa) (AID 2283359).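 Note: activity means loss of TR-FRET signal versus DMSO baseline.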 In short, it runs like this: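 Cell-free TR-FRET binding assay with extracted PPARα protein, read 1 h after dosing. Primary screen in duplicate at 25 uM, with actives retested in concentration series. Loss of signal versus DMSO.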
Chain of human Peroxisome Proliferator-activated Receptor alpha (PPARa), PPARA (gene 5465) (Q07869 whole entry, looked up): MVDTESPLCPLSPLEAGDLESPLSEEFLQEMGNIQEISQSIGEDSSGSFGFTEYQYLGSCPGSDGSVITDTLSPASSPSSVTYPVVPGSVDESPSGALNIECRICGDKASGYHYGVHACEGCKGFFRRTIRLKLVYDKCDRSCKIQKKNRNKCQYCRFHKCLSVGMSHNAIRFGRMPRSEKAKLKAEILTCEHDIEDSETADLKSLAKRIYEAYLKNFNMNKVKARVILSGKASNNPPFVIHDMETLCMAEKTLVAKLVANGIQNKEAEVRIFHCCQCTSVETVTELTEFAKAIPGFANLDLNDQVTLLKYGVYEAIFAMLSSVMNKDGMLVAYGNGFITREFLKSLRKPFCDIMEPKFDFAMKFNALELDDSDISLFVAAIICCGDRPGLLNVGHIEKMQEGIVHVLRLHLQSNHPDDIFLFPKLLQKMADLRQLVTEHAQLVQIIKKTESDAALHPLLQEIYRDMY

In test [13] the target is rat Mineralocorticoid Receptor (MR), Nr3c2 (gene 25672) (UniProt P22199). The test is described as follows: NVS_NR_rMR: NovaScreen (NVS) Nuclear Receptor Binding Assay for rat Mineralocorticoid Receptor (MR) (AID 2283355). In short, it runs like this: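 Cell-free radioligand binding to mineralocorticoid receptor from adrenalectomized rat brain supernatant, scintillation counting after 24 h. Primary screen in duplicate at 25 uM; actives retested in concentration series. Loss of specific binding versus DMSO.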

Chain of PGR (gene 5241) (P06401 whole entry, looked up): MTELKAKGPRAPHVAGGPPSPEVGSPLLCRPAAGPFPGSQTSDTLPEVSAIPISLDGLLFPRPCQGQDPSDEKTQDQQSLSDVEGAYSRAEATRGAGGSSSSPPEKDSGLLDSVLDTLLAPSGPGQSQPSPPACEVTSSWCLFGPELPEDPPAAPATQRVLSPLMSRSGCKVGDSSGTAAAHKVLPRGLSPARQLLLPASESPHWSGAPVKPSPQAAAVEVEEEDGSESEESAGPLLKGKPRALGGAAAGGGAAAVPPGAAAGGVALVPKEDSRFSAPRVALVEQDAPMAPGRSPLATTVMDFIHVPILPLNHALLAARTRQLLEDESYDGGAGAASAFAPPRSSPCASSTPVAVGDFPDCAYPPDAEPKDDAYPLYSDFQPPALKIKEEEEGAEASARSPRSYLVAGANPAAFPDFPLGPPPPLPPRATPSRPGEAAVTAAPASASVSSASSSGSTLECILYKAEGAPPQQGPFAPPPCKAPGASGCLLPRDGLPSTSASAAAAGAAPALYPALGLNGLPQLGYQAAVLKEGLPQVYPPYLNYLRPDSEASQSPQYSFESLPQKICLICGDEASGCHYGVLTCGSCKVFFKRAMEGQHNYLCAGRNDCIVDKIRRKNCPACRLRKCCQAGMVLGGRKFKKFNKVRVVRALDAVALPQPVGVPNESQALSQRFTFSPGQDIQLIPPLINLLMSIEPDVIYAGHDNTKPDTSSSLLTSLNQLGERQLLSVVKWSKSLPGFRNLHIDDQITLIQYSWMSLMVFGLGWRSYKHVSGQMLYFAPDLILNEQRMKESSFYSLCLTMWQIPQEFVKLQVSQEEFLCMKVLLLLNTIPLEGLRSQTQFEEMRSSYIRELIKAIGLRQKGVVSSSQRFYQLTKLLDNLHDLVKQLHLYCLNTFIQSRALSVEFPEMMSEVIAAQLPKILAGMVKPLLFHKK
Chain of Androgen Receptor/SRC-1 Co-activator, AR (gene 367) (P10275 whole entry, looked up, the tested form may be a part): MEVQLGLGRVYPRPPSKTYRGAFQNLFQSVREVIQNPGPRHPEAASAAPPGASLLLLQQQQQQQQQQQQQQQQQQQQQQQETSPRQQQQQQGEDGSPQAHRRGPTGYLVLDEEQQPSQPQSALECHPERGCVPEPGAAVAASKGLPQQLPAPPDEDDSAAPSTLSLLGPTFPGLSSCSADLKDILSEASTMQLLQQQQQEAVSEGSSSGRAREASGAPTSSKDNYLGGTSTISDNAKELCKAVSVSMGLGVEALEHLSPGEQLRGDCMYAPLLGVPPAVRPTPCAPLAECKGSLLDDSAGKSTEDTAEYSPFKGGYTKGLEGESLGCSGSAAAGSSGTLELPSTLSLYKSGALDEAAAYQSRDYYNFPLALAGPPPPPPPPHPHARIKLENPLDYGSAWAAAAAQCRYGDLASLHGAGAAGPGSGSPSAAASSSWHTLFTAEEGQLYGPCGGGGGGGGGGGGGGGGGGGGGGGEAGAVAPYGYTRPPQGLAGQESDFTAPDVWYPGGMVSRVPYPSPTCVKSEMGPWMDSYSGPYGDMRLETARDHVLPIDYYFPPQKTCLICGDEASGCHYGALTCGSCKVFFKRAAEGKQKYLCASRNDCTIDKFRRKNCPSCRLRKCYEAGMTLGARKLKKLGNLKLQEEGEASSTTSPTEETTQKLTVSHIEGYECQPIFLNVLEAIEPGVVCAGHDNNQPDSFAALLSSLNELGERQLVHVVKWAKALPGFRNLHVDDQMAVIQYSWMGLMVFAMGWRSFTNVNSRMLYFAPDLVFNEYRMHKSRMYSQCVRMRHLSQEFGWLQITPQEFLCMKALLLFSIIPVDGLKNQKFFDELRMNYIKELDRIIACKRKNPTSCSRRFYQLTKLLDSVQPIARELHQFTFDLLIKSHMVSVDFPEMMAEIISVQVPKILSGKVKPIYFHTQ
T1 sequence (P03372 whole entry, looked up): as the sequence (P03372 whole entry, looked up, the tested form may be a part) above
T1 sequence (Q92731 whole entry, looked up): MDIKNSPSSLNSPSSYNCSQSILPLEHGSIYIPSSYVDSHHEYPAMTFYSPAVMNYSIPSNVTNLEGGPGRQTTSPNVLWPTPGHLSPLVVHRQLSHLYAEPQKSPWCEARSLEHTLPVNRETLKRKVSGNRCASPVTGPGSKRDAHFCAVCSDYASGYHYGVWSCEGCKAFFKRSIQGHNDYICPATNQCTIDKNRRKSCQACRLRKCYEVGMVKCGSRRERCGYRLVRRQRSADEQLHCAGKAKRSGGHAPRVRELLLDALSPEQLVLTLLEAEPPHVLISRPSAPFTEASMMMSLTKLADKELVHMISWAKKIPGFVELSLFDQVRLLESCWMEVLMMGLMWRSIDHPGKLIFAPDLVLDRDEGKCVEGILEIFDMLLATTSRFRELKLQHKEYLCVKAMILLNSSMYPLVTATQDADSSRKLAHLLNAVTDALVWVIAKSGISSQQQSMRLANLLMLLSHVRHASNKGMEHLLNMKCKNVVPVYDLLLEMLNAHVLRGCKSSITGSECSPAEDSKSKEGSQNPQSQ
Chain of Estrogen receptor beta (Homo sapiens) (Q92731 whole entry, looked up, the tested form may be a part): as the sequence (Q92731 whole entry, looked up) above

Regarding `CCCCCCCCCC=CCC1CC(=O)OC1=O` (stereo not given), the compound was classed as inactive in [1], in test [2], in test [3], in test [4], in [5] and in [6]. Moreover, the outcome in [7] was inactive.
Regarding `CCC1CO1` (stereo not given), the half-maximal activity concentration (AC50) in [8] was 5 µM (active).
With `NNc1nc(-c2ccc([N+](=O)[O-])cc2)cs1`, the outcome in test [9] was inactive.
With `CC(C)[C@@H]1CC[C@@H](C)C[C@H]1O`, the AC50 in [8] was 0.376 µM (active). Moreover, the compound was classed as inactive in [4], in test [5] and in test [7].
Turning to `Clc1ccc(Nc2nnc(Cc3ccncc3)c3ccccc23)cc1`, the compound was classed as inactive with PGR (gene 5241).
As for `CC(C)(c1ccc(Oc2ccc(N)cc2)cc1)c1ccc(Oc2ccc(N)cc2)cc1`, the call in test [8] was inactive.
In the case of `NCc1cccc(CN)c1`, the compound was classed as inactive in test [10], in test [9], in test [1], in test [2], in test [3] and in test [6]. In test [7], the result was inactive.
Consider `NS(=O)(=O)O`, for which the compound was called inactive in test [7].
For the compound `CC(=O)Nc1ccc(O)cc1`, the compound was classed as inactive in test [4], in [5] and in [7].
For `CC(O)COc1ccccc1` (stereo not given), the outcome in [4], in [5] and in test [7] was inactive.
As for `O=C(O)c1cccc(C(=O)O)n1`, the call in [1], in test [2], in test [3] and in [6] was inactive.
`C[C@]12CC[C@@H]3c4ccc(O)cc4CC[C@H]3[C@@H]1C[C@@H](O)[C@@H]2O`: in test [8], the compound was called inactive. For the same compound, the AC50 in test [7] is 0.552 µM (active); with PGR (gene 5241) it was 35.4 µM (active).
In the case of `O=S(=O)(O)c1ccccc1`, the compound was classed as inactive in [7].
Consider `Cc1[nH]nc2c1N=C(c1ccccc1Cl)c1cc([N+](=O)[O-])ccc1N2`, for which the compound was called inactive in test [7].
On to `Cc1cc(C(C)(C)C)c(O)c(C(C)(C)C)c1`, for which, in test [7], the result was inactive.
For the compound `CCC(C)c1ccccc1O` (stereo not given), the compound was classed as inactive in [7].
For the compound `O=C1NS(=O)(=O)c2ccccc21`, the call in test [7] and in test [11] was inactive.
Turning to `CCCCC(CC)C(=O)O` (stereo not given), the call in test [12] was inactive.
As for `NCCN`, the call in test [1], in test [2] and in [12] was inactive.
As to `c1cc[nH]c1`, the compound was classed as inactive in the test with PGR (gene 5241).
As for `CCCCc1ccc2ccccc2c1S(=O)(=O)O`, the compound was classed as inactive in test [1], in test [2], in test [3], in test [4], in [5] and in [6]. Moreover, the compound was classed as inactive in test [7] and in test [12].
Regarding `CCCCCCCCCCCCOC(=O)c1cc(O)c(O)c(O)c1`, the compound was classed as inactive in [10], in test [2] and in [7]. Also, the AC50 was 11.9 µM (active) in test [1], 11.9 µM (active) in test [3], 11.9 µM (active) in test [6] and 36.9 µM (active) in test [11].
On to `Cc1cc(Cc2cc(C)cc(C(C)(C)C)c2O)c(O)c(C(C)(C)C)c1`, for which the call in [9], in test [1], in test [2], in test [6] and in [7] was inactive.
Consider `Cc1cc(C(=C2C=CC(=Nc3ccc(S(=O)(=O)O)cc3)C=C2)c2ccc(Nc3ccc(S(=O)(=O)O)cc3)cc2)cc(S(=O)(=O)O)c1N`, for which, in test [8], the AC50 is 15.5 µM (active). Also, the compound was classed as inactive in [1], in [2], in test [3], in [4], in [5] and in [6]. Also, the result in test [7] was inactive.
With `COc1cc([N+](=O)[O-])ccc1N`, the call in test [1], in test [2], in [3], in test [4], in test [5] and in [6] was inactive. For the same compound, the call in [7] was inactive.
Regarding `CN(Cc1cnc2nc(N)nc(N)c2n1)c1ccc(C(=O)N[C@@H](CCC(=O)O)C(=O)O)cc1`, the outcome in [1], in test [2], in test [3], in test [4], in test [5] and in test [13] was inactive. Besides, the outcome (in [6]; with PGR (gene 5241)) was inactive.
On to `CCCCCCCCCCCCCC[n+]1ccccc1`, for which the result in [9] was inactive.
For the compound `O=C1OC2(c3ccccc31)c1cc(I)c(O)c(I)c1Oc1c2cc(I)c(O)c1I`, the concentration at half-maximal activity (AC50) is 21.6 µM (active) in test [8] and 19.7 µM (active) in [11]. In [8], the result was inactive.
For `CCCCCCC(C)(C)C(=O)O`, the outcome in test [1], in test [2], in test [3], in test [4], in [5] and in test [6] was inactive. Moreover, in test [7], the call was inactive.
Turning to `CCCCCCCCCCCC(=O)O`, in test [7], the call was inactive.
`O=C(c1ccccc1)c1ccccc1`: the result in [4] and in test [5] was inactive.
`O=C(Nc1ccc(Cl)c(Cl)c1)c1cc(Cl)cc(Cl)c1O`: the half-maximal activity concentration (AC50) in test [9] is 25 µM (active).
